# Assay results taken from ChEMBL document CHEMBL4513216, “Probing the Open Global Health Chemical Diversity Library for Multistage-Active Starting Points for Next-Generation Antimalarials” (ACS Infect Dis, 2020).
# Hit rate of the full screen: of about 69,000 compounds, about 8,600 (12%) showed an effect of 50% or more. Only a selection was taken, and strong results are over-represented in it overall.
# Test system: Plasmodium berghei
# Experiment: Screen against P. berghei liver stage (PbLuc), transformed with Luciferase, at 10uM
# Type: functional, HepG2
# Conditions: tested at 10 uM
row,SMILES,INHIBITION [%]
1,Cc1ccc(O)c(C(=O)N2CCOCC2c2c(C)nn(C)c2C)c1 (stereo not drawn),-57.4
2,Cc1ccc(C)c(-n2cc(CN3CC[C@@H](O)C3)c(-c3ccccc3)n2)c1,39.9
3,Cc1csc(Nc2cc(C3CCCCN3C)nc(C)n2)n1 (stereo not drawn),16.5
4,Cc1cnc2c(C(=O)N(C)Cc3cc(C4CC4)[nH]n3)cnn2c1,21.8
5,CSCC[C@@H](CO)NC(=O)c1sc(-c2ccccc2Cl)nc1C,9.84
6,O=C(Nc1ccccc1OCCc1ccccn1)N1CCOCC1,-98.1
7,CC(C)c1nnc(CCC(=O)N2CCCC(c3cnccn3)C2)o1 (stereo not drawn),26.7
8,Cc1cc(CN2C[C@@H]3COC[C@@H](C(=O)N4CCCCO4)[C@@H]3C2)no1,34.6
9,CC(C)CNC(=O)CN1CCCC(c2ccc(C(=O)O)cc2)C1 (stereo not drawn),33
10,CCN(CCc1ccccc1)Cn1nc(C)c2c(C)onc2c1=O,56.1
11,O=C(CCNC(=O)c1ccoc1)Nc1ccc(F)cc1F,59
12,CC1CCCN(C(=O)Nc2ccc(F)c(C(N)=O)c2)C1 (stereo not drawn),23.6
13,CCN(CC)C(=O)Cn1ccc2cc(NC(=O)COC)ccc21,-7.267
14,COc1cc(C)ccc1S(=O)(=O)N[C@H]1CN(C(C)=O)C[C@@H]1C1CC1,55.2
15,CCCN1CCN(C(=O)c2ccc3nc(C)oc3c2)[C@H]2CS(=O)(=O)C[C@H]21,33
16,Cc1cc(C)n(CC2CN(Cc3nc(C4CC4)no3)CCO2)n1 (stereo not drawn),-27.8
17,Cc1cccc(-c2nc(CNC3CCc4ncnn4C3)no2)c1 (stereo not drawn),23.7
18,NC(=O)C1CN(C(=O)Nc2cc(Cl)cc(Cl)c2)CCO1 (stereo not drawn),88.4
19,Cn1nccc1CNC(=O)CCn1nc(C(F)(F)F)cc1C1CC1,-49.3
20,Cc1noc(-c2cccnc2N2CCN(c3cnn(C)c3)CC2)n1,-26.8
21,O=C(COc1ccccc1)NCC1CC1,3.63
22,CC(C1CC1)N(C)C(=O)c1ccc(-n2ncc(C#N)c2N)cc1 (stereo not drawn),-61.4

row,SMILES,INHIBITION [%]
1,COCC(=O)N1CCCC2(CCN(Cc3cccc(C)n3)C2=O)C1 (stereo not drawn),43.9
2,CC1N(c2cnn(C)c2)C(=O)COC12CCN(c1ccccn1)CC2 (stereo not drawn),39.5
3,COc1cccc(S(=O)(=O)N2C[C@@H](O)[C@H](N(C)C)C2)c1,9.98
4,COCC1CN(Cc2cnn(C)c2)Cc2nn(C)cc21 (stereo not drawn),25.2
5,O=S(=O)(C1CC1)N1CCC2(CCCN(c3ncccn3)C2)C1 (stereo not drawn),19.6
6,Cc1csc2c(N3CCNC(C(=O)NCc4cccnc4)C3)ncnc12 (stereo not drawn),16.9
7,CCN1C(=O)CCCC12CCCN(C(=O)c1cnccn1)C2 (stereo not drawn),27.4
8,NC(=O)CNC(=O)c1ccc(CNCc2ccc(F)cc2F)cc1,54.5
9,CC(C)COC(C)C(=O)NCCNC(=O)C(C)C (stereo not drawn),36.8
10,Cc1nc(C)n(CCNC(=O)C(C)n2ccnc2C(C)C)n1 (stereo not drawn),-23.7
11,CCc1cnc(CN2CCC(N(Cc3noc(CC)n3)C(C)=O)C2)o1 (stereo not drawn),-15.5
12,O=C(Nc1cc(F)ccc1OCC1CCCO1)N1CCCC1 (stereo not drawn),17.8
13,Cc1ncsc1CN1CC[C@H]2OCC[C@@]2(C(=O)NC2CC2)C1,-45.5
14,CS(=O)(=O)N1CCCC(n2nnn(-c3ccccc3)c2=O)C1 (stereo not drawn),17.55
15,CC(C)(C)c1cc(CN2C[C@H]3CC[C@@H](C2)N(Cc2ccccn2)C3)n[nH]1,33.3
16,CN(Cc1ncc(C(C)(C)C)o1)CC1CCCN1c1cccnn1 (stereo not drawn),86.6
17,Fc1ccccc1CN1CCCC(NC2CCOCC2)C1 (stereo not drawn),49.4
18,COCCC(=O)N1CCCC2(CCC(=O)N2CCOC)CC1 (stereo not drawn),54.9
19,COCCN1CCN(CC2CCCCO2)CC1 (stereo not drawn),51.7
20,CCn1cc(CN2CCCN(C(=O)c3ccc(C)nc3)CC2)cn1,-47.6
21,Cc1nc2c(c(NC(C)C)n1)CCN(C(=O)c1cc[nH]n1)CC2,34.6
22,Cc1cc(NCCC(=O)NC2CCS(=O)(=O)C2)nc(-c2ccncc2)n1 (stereo not drawn),15.7

row,SMILES,INHIBITION [%]
1,COc1ccccc1C(=O)N1Cc2cc(C)ccc2OCC1CN(C)C (stereo not drawn),60.3
2,Cc1nc(CNC(=O)NCc2cccnc2N(C)C)cs1,-27.8
3,COc1cc(OC)cc(C(=O)NCc2nn(C)c3c2COCC3)c1,24.2
4,CO[C@H]1CN(Cc2ccc(F)c(F)c2)C[C@@]12CCCO2,35.2
5,N#Cc1ccnc(N2CCN(Cc3cccc(F)c3)CC2)c1,-23.7
6,O=C1CCCN1Cc1nnc2n1CCCN(Cc1ccco1)C2,-9.23
7,COc1ccc(-c2nnc(C(C)N3CCOC(C)(C)C3)o2)cc1 (stereo not drawn),21.6
8,O=C(c1c[nH]cn1)N1CCC(F)(F)C2(CCN(c3ccccn3)C2)C1 (stereo not drawn),34.6
9,COCc1cc(NCCc2ccc(S(N)(=O)=O)cc2)n2nccc2n1,26.6
10,O=C(Cc1ccccc1F)N1C[C@@H]2COC[C@]2(COc2cccnc2)C1,39.2
11,O=C(CN1CCCC1Cn1cncn1)NCCOc1ccc(F)cc1 (stereo not drawn),42.9
12,CN(C)CCN(Cc1ccc(C(F)(F)F)cc1)C(=O)c1cc[nH]n1,63.3
13,Cc1ccc(-c2cc(C(=O)N(C)Cc3noc4c3CCCC4)[nH]n2)s1,-14.3
14,COc1ccc(S(=O)(=O)NC(=O)COC2CCCC2)cc1,-0.96
15,CCN1CCC(N2CCC(C(=O)N(C)C)CC2)CC1,15.6
16,O=S(=O)(CCCN1CCc2c(ncn2C2CC2)C1)c1ccccc1,-27.5
17,N#Cc1ccccc1C(=O)Nc1cccc(CN2CCC(CO)CC2)c1,-43.1
18,COC(=O)c1ccc(OC)c(CN2CCN(CC(C)C)C(=O)C2C)c1 (stereo not drawn),-14.1
19,CCc1ccc(C2CCCN2C(=O)NCC(=O)NCC(C)C)o1 (stereo not drawn),60.4
20,CCC(C)C(=O)Nc1ccc2oc(=O)n(CCN(C)C)c2c1 (stereo not drawn),56
21,Cc1ccc(CCCC(=O)N2CCN(C3CCCN(C)C3)CC2)s1 (stereo not drawn),15.7
22,O=C(NCc1ccco1)[C@H]1C[C@@H]2CCN(c3nncs3)C[C@H]2O1,13.5

row,SMILES,INHIBITION [%]
1,Cc1cc(N2CCC(Cc3cccnc3)C2)ncn1 (stereo not drawn),-2.09
2,O=C(NCc1ccccc1F)Nc1ccn(CCN2CCOCC2)n1,50.1
3,CC(=O)N1CCC(NC(=O)N2CCN(c3cnccn3)CC2)CC1,48.2
4,Fc1cccc(CN2CCC(c3cc4ncccc4cn3)CC2)c1F,52.7
5,CC(C)Oc1ccc(CC2=N[C@](C)(CO)CO2)cc1,16
6,CN(CCc1cnn(C)c1)C(=O)Cn1c(=O)[nH]c2ccccc21,27
7,CC(C)Nc1cc(-c2c[nH]nc2C2CCN(C(=O)C3CCC3)C2)ccn1 (stereo not drawn),88.45
8,CN(Cc1ccco1)Cc1cncc2c1CCN(Cc1ccoc1)C2,38.5
9,CN1CCN(C2COC3(CCN(c4ccc(C#N)cc4)CC3)C2)CC1 (stereo not drawn),39.5
10,O=C1CC2(CCSC2)C(=O)N1Cc1ncc(-c2cccc(F)c2)o1 (stereo not drawn),-26.8
11,COc1ccc(C(C)n2ccnc2-c2cc3n(n2)CCCNC3)cc1F (stereo not drawn),-2.34
12,CCOCC1CN(C(=O)Cc2ccccn2)Cc2c1cnn2CC (stereo not drawn),42.7
13,O=C(N1CCCCC1)N1CCN(c2ccc(Cl)nn2)C(=O)C1,30
14,CC(C)(C)c1n[nH]c(C2CN(C(=O)CCCn3cccn3)CCO2)n1 (stereo not drawn),17
15,Cc1nc(NCCCn2cccn2)c2c(n1)c(C)nn2C,57.3
16,CN1CCOC(C(=O)Nc2ccc3c(c2)nc(C2CC2)n3C)C1 (stereo not drawn),60.8
17,O=c1cc2c(nn1CN1CCOCC1)CCC2,-1.58
18,Cc1[nH]c2c(C)ccc(C)c2c1CC(=O)NC1CCCNC1=O (stereo not drawn),35.7
19,COC(=O)CCn1ccc(=O)c2cc(OC)ccc21,-80.3
20,c1ccc(C(CC2CN(Cc3ncc[nH]3)CCO2)c2ccccc2)cc1 (stereo not drawn),43.9
21,O=C(NCc1nncn1-c1ccccc1)C1CC1,-21.8
22,O=S(=O)(C1CC1)N1CC[C@@H]2[C@@H]1CCN2Cc1cccs1,33

row,SMILES,INHIBITION [%]
1,Cc1occc1C(=O)N(CCN(C)C)Cc1ccccn1,51.3
2,Cc1ncccc1NC(=O)C1=NOC2(CCN(Cc3nccs3)C2)C1 (stereo not drawn),9.1
3,O=C(CO)N1CCCn2nnc(Cn3cccn3)c2C1,12.1
4,Cc1ccccc1CS(=O)(=O)Cc1nc(C2CC2)no1,9.16
5,Cc1ccccc1C(=O)N1CCC2(CCC(C(=O)NCC3CC3)O2)CC1 (stereo not drawn),-3.58
6,Cc1n[nH]c(C2CN(C(=O)COCC(F)(F)F)CCO2)n1 (stereo not drawn),32.2
7,Cc1noc(C)c1CN1C[C@H](OCc2ccncc2)[C@H]2OCCC[C@H]21,-10.3
8,CC(C)NC(=O)[C@@H]1CN(C)C[C@]12COc1ccc(F)cc1C2=O,12.515
9,CN(C)C(=O)N1CCN(C(=O)c2ccn3cncc3c2)CC1,15.1
10,COc1cccc2c1ccn2CCNC(C)=O,21
11,Cc1ccc(-c2ccnc(NC(c3ncccc3C)C3CC3)n2)c(C)n1 (stereo not drawn),51.2
12,CSC1=Nc2c(cnn2-c2cccc(Cl)c2)C2=NCCCN12,79.7
13,Cc1ccc(C(=O)N(Cc2ccc(F)cc2)C2CC2)c(=O)[nH]1,-37.8
14,CC1CCN(C(=O)CSCCN2CCOCC2)CC1,85.6
15,Cc1ccc2ncccc2c1CN1CC[C@H](N(C)C)[C@H](CCC(=O)O)C1,-102
16,CSc1nc(C)cc(N2CCC(c3ncc[nH]3)CC2)n1,44.6
17,CNC(=O)c1cn[nH]c1C1CCN(Cc2sccc2C)C1 (stereo not drawn),-14.1
18,CC(C)(C(=O)NCC(=O)N1CCCC1)c1ccccc1F,-36.4
19,O=C1CCC2(CCNCC2)CN1Cc1nnc2ccccn12,42.1
20,Cc1ccc(N2CCCC(NCC(=O)Nc3cc(C)nn3C)C2)nn1 (stereo not drawn),21
